Assay results published in ChEMBL document CHEMBL4888484, “Replenishing the malaria drug discovery pipeline: Screening and hit evaluation of the MMV Hit Generation Library 1 (HGL1) against asexual blood stage Plasmodium falciparum ,using a nano luciferase reporter read-out” (2022).
Hit rate of the full screen: of about 4,800 compounds, about 420 (8.8%) showed an effect of 50% or more. Many of the other results were omitted from the sample, so strong results are more common in it than they were.

test system: Plasmodium falciparum; assay: Confirmatory screen in NF54 nanoGlo assay, in single point, at 2uM, 72h; type: functional, Erythrocyte; details: timepoint 72 hour

| SMILES | % Inhibition |
| --- | --- |
| CCOC(=O)COc1cc(N)c(F)cc1Cl | -10% |
| Cc1noc(Cl)c1CC(=O)N1CCCC(C)(C)CC1 | 38% |
| Cc1cc(C)n2c(=O)c3ccccc3nc2c1C#N | -5% |
| CCN(CC)c1ccc(C(=O)Nc2ccc3nc(N4CCCC4)cc(C)c3c2)cc1 | 85% |
| COc1cccc(-c2cc(C(=O)N3CCCN(C(=O)c4cc(-c5cccc(OC)c5)nc5ccccc45)CC3)c3ccccc3n2)c1 | -1% |
| c1ccc(CC2=NCCc3ccccc32)cc1 | 65% |
| Cc1cc(N2C(=O)CCS2(=O)=O)ccc1S(=O)(=O)NC1CCCC1 | 7% |
| Cc1cc(=O)[nH]c(-n2nc(C3CC3)cc2NC(=O)C(C)(C)Oc2ccc(Cl)cc2)n1 | 85% |
| COc1nn(C)cc1C(=O)N1CCC[C@H](Oc2cccnn2)C1 | 1% |
| COCCCn1c(NS(=O)(=O)c2ccccc2)c(S(=O)(=O)c2ccc(C)cc2)c2nc3ccccc3nc21 | 61% |
| CC(C)N(C)CC1CCN(C(=O)c2cc(-c3ccccc3)c(N3CCOCC3)s2)CC1 | -4% |
| COC1CCCC1NC(=O)Nc1ncc(Br)cc1C (stereo unspecified) | 74% |
| OCCNCc1ccc(Cl)cc1Cl | 0% |
| CC(=O)Nc1cc2c(cc1NC(C)=O)N(C(C)=O)CC2 | -15% |
| CC1(C)NC(=O)CC[C@@H]1NC1CC(c2cccc(F)c2)C1 (stereo partly specified) | 5% |
| Cc1ccc(-c2cc(C(=O)Nc3nnc(C(C)C)s3)no2)cc1F | 39% |
| O=C(CC1CCOCC1)NCc1ccccn1 | -11% |
| COc1ccc(CCc2nnc(NC(=O)Cc3c(C)noc3C)[nH]2)cc1OC | 15% |
| COc1ccc(CCN2C(=O)CC[C@H]2c2cn(C)c3ccccc23)cc1OC | -1% |
| CCNC(=O)C1Cc2ccc(OC)cc2N2CCN(c3ccc(OC)cc3)CC12 (stereo unspecified) | 2% |
| O=C1CCN(C(=O)C2(c3cccc(Cl)c3)CCCC2)CCN1 | 2% |
| Cc1cccc(CC(=O)N[C@@H](C)CCC(=O)O)c1 | 4% |
| CCN(CC(C)(C)O)C(=O)C1CCCCCC1 | -9% |
| CC(C)(C)c1ccc(C(=O)N[C@H]2CCCC[C@@H]2NC(=O)c2ccc(C(C)(C)C)cc2)cc1 | -5% |
| O=C(Cc1c(Cl)cccc1Cl)N1CC[C@]2(CCOC2)C1 | -8% |
| Cn1c2cn(-c3ccc(F)cc3)c(-c3ccccc3)c2c(=O)n1-c1ccccc1 | -1% |

| SMILES | % Inhibition |
| --- | --- |
| CC1(C)Oc2ccc(NC(=O)c3ccco3)cc2NC1=O | -2% |
| Cc1cc(C)cc(NC(=O)CCn2c(=O)cc(C(F)(F)F)c3cn(C(C)C)nc32)c1 | -14% |
| Cn1cc(C(=O)NCC2CCN(S(=O)(=O)c3cccs3)CC2)cn1 | -2% |
| COc1cc(NC(=O)CN2C(=O)N[C@](C)(c3ccc4c(c3)OCCO4)C2=O)c(OC)cc1Cl | 2% |
| Fc1cnc(OC2Cc3ccccc3C2)nc1 | 57% |
| CC(C)Cn1ncnc1COC(=O)c1cccnc1 | -1% |
| Cc1cc(-c2csc(CN3C(=O)CNC3=O)n2)cc(C)c1F | -4% |
| CC(C)c1cnc(NCCCC[C@H]2CCCO2)nc1 | -2% |
| COC(c1ccc(-c2ccc(OC3CC3)cc2)cc1)C(C)N (stereo unspecified) | -3% |
| Cc1ccc(-c2nc(CNC(=O)C[C@H]3CNCCO3)[nH]c2-c2ccccn2)cc1 | 22% |
| CCC(=O)N1CCN(c2cc(Nc3ccc(C)cc3)nc(C)n2)CC1 | -1% |
| CN(Cc1ccc(F)c(F)c1)S(=O)(=O)C[C@H]1CCN(C(=O)OCc2ccccc2)C1 | -10% |
| Cc1cc(C)c2nc(C)cc(Nc3ccc(O)cc3)c2c1 | 87% |
| CCCOc1ccc(Nc2cc(C)nc3ccc(Cl)cc23)cc1 | 42% |
| S=c1cc(-c2ccccc2)n(Cc2ccco2)c2c1CCCC2 | 38% |
| O=C(Nc1ccc(N2CCOCC2)cc1)Nc1ccc(F)cc1F | 1% |
| O=C(Nc1ccccc1)N1CCC[C@H]1c1ccncc1 | -12% |
| CCOC(=O)N1CCc2c(nc(-c3ccc(C)cc3)n(CC(=O)Nc3ccc(C(C)C)cc3)c2=O)C1 | -16% |
| Cc1ccc(C(=O)N2CCCC23CCC3)nn1 | -11% |
| COC(=O)c1[nH]c(C)cc1NC(=O)C1=CCCCCC1 | -2% |
| Cc1ccc2c(c1)c1c(n2S(=O)(=O)c2ccc(C(C)(C)C)cc2)CCCN(C)C1 | 76% |
| COc1cccc(CNCCCN2CCOCC2)c1OCc1ccc(Cl)cc1Cl | -1% |
| Cc1cc(NCCc2nccn2C)ncn1 | -15% |
| O=C(Nc1ccc(C(F)(F)F)cc1)N1CCN(CC(O)C2CCCO2)CC1 (stereo unspecified) | 4% |
| CCCn1nc(-n2cnnc2)c(NC(=O)c2ccc3c(c2)OCO3)c1C | -4% |
| C#CCOCC(O)CN(Cc1c(-c2ccccc2)noc1N1CCC(C)CC1)CC1CCCO1 (stereo unspecified) | -17% |

| SMILES | % Inhibition |
| --- | --- |
| COCCN1CC2(CCCC2)N(C(=O)COc2ccc(F)cc2)CC1=O | -7% |
| O=C(O)Cc1sc(-c2ccccc2)nc1O | 1% |
| O=S1(=O)NCCCCN1Cc1ccccc1 | -6% |
| COCCN1CCc2c(C)nc3c(-c4ccc(OC)c(OC)c4)cnn3c21 | 6% |
| CCn1cnc2c(N3CCC[C@H](c4ccncc4)C3)ncnc21 | 68% |
| c1nc2nc[nH]c(NC3CCCCC3)c-2n1 | 10% |
| Cc1cccnc1C(=O)N1CC(n2cnnc2[C@@H]2CCCO2)C1 | -2% |
| CN(Cc1cc(C(F)(F)F)ccc1Cl)[C@H]1CCc2nn(C)c(=O)n2CC1 | -8% |
| CC(C)NC(=O)[C@H](C)N(C)Cc1nccn1CC(F)(F)F | -1% |
| CN(C)Cc1ccc(NC(=O)c2cc(F)cc3c(=O)c4cc(F)ccc4[nH]c23)cc1 | 79% |
| O=C(Nc1cccc(Oc2c(F)c(F)c(-c3c(F)c(F)c(Oc4cccc(NC(=O)c5ccccc5)c4)c(F)c3F)c(F)c2F)c1)c1ccccc1 | 5% |
| CC(C)NC(=O)N(C)Cc1ccc(F)cc1 | 0% |
| COc1cc(C)cc(C)c1S(=O)(=O)N(C)Cc1nnc[nH]1 | 4% |
| O=S(=O)(c1ccccc1C(F)(F)F)N1CC[C@]2(CCN(c3cccnc3)C2)C1 | -2% |
| CC[C@H](C)[C@H](NC(=O)c1ccc(Br)c(F)c1)C(=O)O | -8% |
| O=C(c1ccccn1)N1CC(n2cnnc2[C@@H]2CCCO2)C1 | -8% |
| Cc1ccc(CN2CCN(CC(=O)NC3CCCCC3C)C2=O)cc1 (stereo unspecified) | -10% |
| O=C(CN1C=CCC=C1c1nc(-c2ccc(Br)cc2)cs1)c1ccccc1 | 35% |
| Cc1ccc(-c2n[nH]c(NC(=O)Nc3ccc(F)c(S(=O)(=O)NC4CC4)c3)c2C)o1 | -9% |
| Cc1cc(NC(=O)c2ccc(COc3ccc4ccccc4c3)o2)nn1C | -3% |
| COc1ccc(CCNC(=O)c2c(C)noc2-c2ccncc2)cc1OC | 1% |
| Cc1ccc(S(=O)(=O)N(CC(=O)NC2CCN(C)CC2)c2cccc(Cl)c2)cc1 | -7% |
| CCc1cccc(NC(=O)N2CCN(C3=CC4=NC[C@H](C)N4C=N3)CC2)c1 | 46% |
| CC(C)CN1C(=O)CC[C@@H](C(=O)NCCCOC(C)C)[C@@H]1c1cccnc1 | -13% |
| COc1ccc(C2=NN(C(C#N)c3cccc(OC)c3O)C(c3ccccc3)C2)cc1 (stereo unspecified) | 4% |
| CC(=O)N(Cc1ccc2c(c1)OCO2)c1cccc(-c2nc3ccccc3o2)c1 | -1% |

| SMILES | % Inhibition |
| --- | --- |
| Cc1cc(=O)n(CC(=O)N2CCC(C)CC2)c(-c2ccc(F)cc2)n1 | -4% |
| CC(C)N(C(=O)c1cc(O)nc2ccccc12)C1CC1 | -2% |
| COc1ccc(-c2c(-c3cccc(OC)c3)[nH]c3c2c(=O)[nH]c(=O)n3C)cc1 | 74% |
| Cc1nc2cccnc2n1-c1cc(C(=O)NCc2ccccc2Cl)ccc1Cl | -2% |
| COc1ccc2cc3n(c2c1)C[C@](C(=O)NC1CCCCCC1)(c1ccccc1)N(Cc1ccccc1F)C3=O | -17% |
| Cc1nc(N2CCC(c3nc(-c4ccccc4)no3)CC2)c2c(C)noc2n1 | 54% |
| C=CCNC(=S)NS(=O)(=O)c1ccc(Cl)cc1 | 3% |
| COc1ccc(COC(=O)c2cccnc2C)cn1 | -9% |
| O=C(Nc1cc(NC(=O)c2ccc(F)cc2)cc(Oc2cccnc2)c1)c1ccc(F)cc1 | -1% |
| O=C(NCc1ccccc1)c1cnn2c3c(cnc12)CCCCCC3 | 2% |
| O=C(O)C1C2C=CC(O2)C1C(=O)NC1CCCc2ccccc21 (stereo unspecified) | -4% |
| CN(C)c1noc(CN2CCc3ccc(F)cc3C2)n1 | 25% |
| Cc1c(C(=O)N2CCCCC2)cccc1N1CCNC1=O | -15% |
| O=C(CCc1ccc(Cl)c(C(F)(F)F)c1)N1CC[C@H](N2CCc3ccccc3C2)C1 | 52% |
| Cc1cc(-c2nnc3n2CC(C)(C)CC3)c(C)o1 | 2% |
| c1cncc(CN2CCN(C3CCCCCC3)CC2)c1 | 3% |
| CC1Cc2cc(-c3ccc(CNC(=O)C(C)(O)C4CC4)cc3)ccc2O1 (stereo unspecified) | 4% |
| Cc1cc(=O)n(CC(=O)Nc2ccc(Cl)c(C(F)(F)F)c2)c(-c2ccc(F)cc2)n1 | -6% |
| CCOc1cc(C)ccc1S(=O)(=O)NC(C)C | -3% |
| Cc1nnc2ccc(S(=O)(=O)Nc3cc(F)cc(F)c3)cn12 | -4% |
| COc1ccccc1OCc1nn2c([C@H]3CCCN(S(C)(=O)=O)C3)nnc2s1 | -3% |
| C[C@H](Nc1nc(N2CCCCC2)nc2ccccc12)c1ccccc1 | -1% |
| COC(=O)c1ncn(CNC2(c3ccc(Cl)cc3)CCCC2)n1 | 6% |
